We go through 20 compounds from PubChem BioAssay.

Unmarked numbers belong to inactive results. For some of these results: Potency and affinity values are given separately. The source made the active and inactive calls. Unless noted, the rule behind the calls is not given here.

Assay [1] can be described thus: antimalarial activity against Dd2 strain (AID 2302;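 active = growth inhibition above 50% at the single 2 µM test dose, taken to imply half-maximal potency below 2 µM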;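 note: 0% = DMSO untreated growth and 100% = chloroquine plus artemisinin killed control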). To be noted: P. falciparum Dd2 in RBCs, LDH growth readout, 72 h; at 2 µM; hits give high values.
The nature of assay [2]: HepG2 cytotoxicity, primary screen, cytotoxicity control for P. falciparum antimalarial project, cell-based, ATP luminescence (AID 2303;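 active = inhibition above 50%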;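 note: 0% = DMSO wells and 100% = digitonin-killed cells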). The following applies: HepG2 viability, 24-48 h, at 10 µM, hits give high values.
Assay [3] addresses L-lactate dehydrogenase (Plasmodium falciparum (isolate CDC / Honduras)) (UniProt Q27743). The assay is described as follows: PfLDH activity inhibition – cell lysate, 3D7 strain, counter-screen for P. falciparum growth inhibition project (AID 2304).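 Note: 0% = vehicle and 100% = reference inhibitor.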 To be noted: P. falciparum 3D7 crude extract, LDH APAD/NBT absorbance; at 2 µM; hits give high values. In general terms: Counterscreens check selectivity or assay interference.

A short description of assay [4]: inhibition of 3D7 malaria parasite growth – strain 3D7 (AID 2306).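 Note: 0% = DMSO wells and 100% = chloroquine plus artemisinin control wells.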 To be noted: P. falciparum 3D7 erythrocytic growth, LDH absorbance, 72 h; at 2 µM; hits give high values.
In assay [5] the target is Calcium-dependent protein kinase 1 (Plasmodium falciparum (isolate 3D7)) (UniProt P62344). Kind of assay: PfCDPK1 kinase inhibitors, biochemical, TCAMS library (AID 1159585; cut-off not given, nearly all actives have IC50 up to about 0.98 µM;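 note: inhibitors leave more ATP so luminescence rises with inhibition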). To be noted: recombinant PfCDPK1, Kinase-Glo ATP depletion luminescence. On the technique in general: In Kinase-Glo more light means more ATP remaining.
The target in assay [6] is Plasmodium falciparum protein kinase 6 (PK6, PF3D7_1337100) (UniProt Q8IDW1). The assay is described as follows: PfPK6 kinase inhibitors, biochemical, TCAMS library (AID 1159586). The following applies: recombinant PfPK6, Kinase-Glo ATP depletion luminescence.
Assay [7] has as its target Protein kinase 7 (PK7), Plasmodium falciparum 3D7 (PF3D7_0213400) (UniProt Q7YTF7). Kind of assay: inhibition of Plasmodium PK7 catalytic activity – biochemical, TCAMS antimalarial set, Kinase-Glo luminescence (AID 1159587). To be noted: recombinant PfPK7, Kinase-Glo ATP depletion luminescence.
The target in assay [8] is Calcium-dependent protein kinase 4 (Plasmodium falciparum (isolate 3D7)) (UniProt Q8IBS5). Kind of assay: PfCDPK4 kinase inhibitors, biochemical, TCAMS library (AID 1159588; cut-off not given, nearly all actives have IC50 up to about 0.91 µM). To be noted: recombinant PfCDPK4, Kinase-Glo ATP depletion luminescence.
Calcium-dependent protein kinase 4 (Plasmodium falciparum (isolate 3D7)), sequence (Q8IBS5 whole entry, looked up): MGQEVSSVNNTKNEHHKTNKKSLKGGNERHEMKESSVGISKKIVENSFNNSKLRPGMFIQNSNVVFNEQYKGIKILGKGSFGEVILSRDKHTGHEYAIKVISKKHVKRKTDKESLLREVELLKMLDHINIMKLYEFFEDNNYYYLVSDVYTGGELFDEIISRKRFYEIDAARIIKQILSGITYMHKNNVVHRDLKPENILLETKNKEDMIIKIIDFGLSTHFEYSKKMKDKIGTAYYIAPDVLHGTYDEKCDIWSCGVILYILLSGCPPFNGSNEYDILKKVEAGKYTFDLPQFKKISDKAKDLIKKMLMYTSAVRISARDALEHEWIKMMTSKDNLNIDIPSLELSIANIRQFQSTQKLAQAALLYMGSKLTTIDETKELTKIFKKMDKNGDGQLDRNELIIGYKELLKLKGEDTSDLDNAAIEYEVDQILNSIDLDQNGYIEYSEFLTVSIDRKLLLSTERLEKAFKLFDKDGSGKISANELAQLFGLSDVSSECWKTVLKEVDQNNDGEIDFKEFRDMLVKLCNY

Protein kinase 7 (PK7), Plasmodium falciparum 3D7 (PF3D7_0213400), sequence (Q7YTF7 1-343): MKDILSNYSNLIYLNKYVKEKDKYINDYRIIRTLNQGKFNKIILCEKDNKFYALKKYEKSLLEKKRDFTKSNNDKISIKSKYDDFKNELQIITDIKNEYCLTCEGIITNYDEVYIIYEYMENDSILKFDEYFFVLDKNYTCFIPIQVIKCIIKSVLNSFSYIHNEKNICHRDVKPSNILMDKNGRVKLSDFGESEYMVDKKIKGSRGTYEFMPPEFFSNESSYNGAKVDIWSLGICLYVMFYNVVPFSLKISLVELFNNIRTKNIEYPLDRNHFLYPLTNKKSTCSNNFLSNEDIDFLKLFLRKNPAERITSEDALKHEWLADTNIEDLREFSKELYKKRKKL
Calcium-dependent protein kinase 1 (Plasmodium falciparum (isolate 3D7)), sequence (P62344 whole entry, looked up): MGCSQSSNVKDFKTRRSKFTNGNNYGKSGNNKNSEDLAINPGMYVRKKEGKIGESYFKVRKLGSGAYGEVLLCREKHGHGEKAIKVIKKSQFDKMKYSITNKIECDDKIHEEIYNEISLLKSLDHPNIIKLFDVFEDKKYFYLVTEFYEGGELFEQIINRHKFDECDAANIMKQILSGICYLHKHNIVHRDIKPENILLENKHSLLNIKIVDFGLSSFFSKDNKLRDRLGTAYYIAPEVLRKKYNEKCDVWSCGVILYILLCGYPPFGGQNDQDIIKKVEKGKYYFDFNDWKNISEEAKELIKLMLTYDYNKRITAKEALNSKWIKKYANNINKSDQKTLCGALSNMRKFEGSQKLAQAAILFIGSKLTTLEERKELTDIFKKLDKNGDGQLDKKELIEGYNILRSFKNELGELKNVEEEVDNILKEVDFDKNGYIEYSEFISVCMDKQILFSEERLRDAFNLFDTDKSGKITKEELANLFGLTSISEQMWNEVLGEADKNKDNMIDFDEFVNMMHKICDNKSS
Plasmodium falciparum protein kinase 6 (PK6, PF3D7_1337100), sequence (Q8IDW1 1-305): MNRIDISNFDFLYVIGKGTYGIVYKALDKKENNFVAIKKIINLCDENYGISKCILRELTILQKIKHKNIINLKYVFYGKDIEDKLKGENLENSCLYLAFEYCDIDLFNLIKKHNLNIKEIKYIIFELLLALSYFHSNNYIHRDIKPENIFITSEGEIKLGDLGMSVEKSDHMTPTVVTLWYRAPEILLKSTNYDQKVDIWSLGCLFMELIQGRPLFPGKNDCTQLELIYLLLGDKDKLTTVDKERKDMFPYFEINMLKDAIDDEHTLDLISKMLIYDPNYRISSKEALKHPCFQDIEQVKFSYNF
L-lactate dehydrogenase (Plasmodium falciparum (isolate CDC / Honduras)), sequence (Q27743 whole entry, looked up): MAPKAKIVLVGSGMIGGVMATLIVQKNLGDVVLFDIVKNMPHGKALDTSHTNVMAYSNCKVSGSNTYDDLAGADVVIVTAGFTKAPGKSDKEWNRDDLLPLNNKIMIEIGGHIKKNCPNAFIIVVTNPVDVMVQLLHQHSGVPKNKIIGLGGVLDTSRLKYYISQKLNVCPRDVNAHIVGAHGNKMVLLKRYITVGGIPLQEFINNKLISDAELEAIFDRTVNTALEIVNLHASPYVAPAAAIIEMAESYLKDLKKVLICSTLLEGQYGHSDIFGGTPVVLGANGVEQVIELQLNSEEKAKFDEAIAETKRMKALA

Take `COc1ccc2nc(-c3ccc(C(=O)NCCCN4CCN(c5cc(Cl)ccc5OC)CC4)cc3)[nH]c2c1`: the results for the growth inhibition in assay [1] and in assay [4] were 53% (active) and 97% (active), respectively. Besides, the inhibition is -2% in assay [2] and 1% in assay [3]. In addition, the outcome in assay [5], in assay [6], in assay [7] and in assay [8] was inactive.
As to `COc1ccccc1N1CCN(c2cccc(F)c2C#N)CC1`, the growth inhibition in assay [1] is 59% (active); in assay [4], 85% (active). The inhibition in assay [2] and in assay [3] was -2% in each case. In addition, the result in assay [5], in assay [6], in assay [7] and in assay [8] was inactive.
Consider `O=c1[nH]c2c(cc1CNC1CCCCC1)c(-c1ccc(F)cc1)nn2-c1ccccc1`, for which the results for the growth inhibition in assay [1] and in assay [4] were 88% (active) and 99% (active), respectively. The inhibition in assay [2] was 8%; in assay [3], 6%. The outcome in assay [5], in assay [6], in assay [7] and in assay [8] was inactive.
As for `O=C(/C=C/c1ccc(Cl)c(Cl)c1)N1CCC(C(O)CN2CCC(c3c[nH]c4ccccc34)CC2)CC1` (stereo not given), the values for the growth inhibition in assay [1] and in assay [4] were 46% and 99% (active), respectively. In addition, the inhibition in assay [2] is 14%; in assay [3], -4%. For the same compound, the outcome in assay [5], in assay [6], in assay [7] and in assay [8] was inactive.
Consider `Cc1cccc2[nH]c(-c3cccc(-c4ccc(NC(=O)COc5ccccc5C(N)=O)cc4)c3)nc12`, for which the growth inhibition in assay [1] is 47%; in assay [4], 101% (active). The values for the inhibition in assay [2] and in assay [3] were 18% and -8%, respectively. Further, the outcome in assay [5], in assay [6], in assay [7] and in assay [8] was inactive.
`O=C(/C=C/c1ccc(Cl)c(Cl)c1)NCCCCCN1CCCC(C(=O)Nc2cccc(Cl)c2)C1` (stereo not given): the growth inhibition in assay [1] was 2%; in assay [4], 99% (active). For the same compound, the figures for the inhibition in assay [2] and in assay [3] were 41% and -2%, respectively. For the same compound, the outcome in assay [5], in assay [6], in assay [7] and in assay [8] was inactive.
Turning to `CCc1c[nH]c2c(N(c3ccccc3)S(C)(=O)=O)cc(C(=O)N[C@@H](Cc3ccccc3)[C@H](O)CNC(C)(C)CCCC(C)C)cc12`, the growth inhibition is 96% (active) in assay [1] and 98% (active) in assay [4]. For the same compound, the figures for the inhibition in assay [2] and in assay [3] were 99% (active) and -1%, respectively. Also, the outcome in assay [5], in assay [6], in assay [7] and in assay [8] was inactive.
Regarding `O=C(Cn1c(CCc2cccc(F)c2F)cc(=O)c2cccnc21)N(CCCn1ccnc1)Cc1ccc(-c2ccc(C(F)(F)F)cc2)cc1`, the growth inhibition in assay [1] is 47%; in assay [4], 96% (active). Also, the inhibition is 38% in assay [2] and -3% in assay [3]. The result in assay [5], in assay [6], in assay [7] and in assay [8] was inactive.
With `CCc1c(C)c2ccc3c(c2oc1=O)CN(CCc1ccc(F)cc1)CO3`, the growth inhibition in assay [1] was 85% (active); in assay [4] it was 94% (active). The inhibition was 0% in assay [2] and -2% in assay [3]. Besides, the result in assay [5], in assay [6], in assay [7] and in assay [8] was inactive.
Regarding `CN(Cc1cccc(O)c1)C1CCCN(c2cc(NC(=O)c3ccc(F)cc3)ccn2)C1` (stereo not given), the growth inhibition in assay [1] was 12%; in assay [4], 91% (active). The inhibition in assay [2] is 8%; in assay [3] it was -2%. Besides, the result in assay [5], in assay [6], in assay [7] and in assay [8] was inactive.
Take `CCCCN1CCN(c2cc(NS(=O)(=O)c3cccc(C(=O)Nc4ccc(C(F)(F)F)cc4)c3)ccc2OC)CC1`: the growth inhibition in assay [1] is 7%; in assay [4] it was 99% (active). Besides, the inhibition in assay [2] was 6%; in assay [3], 4%. In addition, the outcome in assay [5], in assay [6], in assay [7] and in assay [8] was inactive.
`O=C(CCCCCNC(=O)c1ccc(O)c(-c2ccc(Cl)c(Cl)c2)c1)NCCN1CCCC1`: the results for the growth inhibition in assay [1] and in assay [4] were 2% and 90% (active), respectively. Besides, the inhibition was -6% in assay [2] and -2% in assay [3]. In addition, the outcome in assay [5], in assay [6], in assay [7] and in assay [8] was inactive.
`CC(=O)N(C)C1CCN(Cc2cccc(-c3ccc(-c4nc5ccc(C(F)(F)F)cc5[nH]4)cc3)c2)C1` (stereo not given): the figures for the growth inhibition in assay [1] and in assay [4] were 94% (active) and 100% (active), respectively. Moreover, the inhibition is 31% in assay [2] and 3% in assay [3]. Further, the result in assay [5], in assay [6], in assay [7] and in assay [8] was inactive.
Turning to `c1cncc(CCNCc2ccc(-c3ccc(CNC4Cc5ccccc5C4)cc3)cc2)c1`, the growth inhibition in assay [1] was 29%; in assay [4] it was 92% (active). Besides, the inhibition in assay [2] is 32%; in assay [3] it was 1%. In addition, the result in assay [5], in assay [6], in assay [7] and in assay [8] was inactive.
On to `O=C(NCc1cccc(Br)c1)c1ccc(CNC2CCN(Cc3ccccc3)CC2)cc1`, for which the growth inhibition in assay [1] was 49%; in assay [4], 100% (active). The inhibition in assay [2] was 3%; in assay [3], 4%. The result in assay [5], in assay [6], in assay [7] and in assay [8] was inactive.
For the compound `Clc1ccc2c(NN=Cc3cccs3)ccnc2c1`, the growth inhibition in assay [1] was 96% (active); in assay [4], 100% (active). Moreover, the inhibition in assay [2] is -4%; in assay [3], 2%. For the same compound, the outcome in assay [5], in assay [6], in assay [7] and in assay [8] was inactive.
In the case of `CCCc1cc(Cc2cnc(N)nc2N)cc(OCCCCCC(=O)O)c1OC`, the growth inhibition is 2% in assay [1] and 95% (active) in assay [4]. Further, the values for the inhibition in assay [2] and in assay [3] were 8% and 4%, respectively. The result in assay [5], in assay [6], in assay [7] and in assay [8] was inactive.
Regarding `CCOC(=O)C(NC(=O)c1ccc([N+](=O)[O-])o1)C(C)C` (stereo not given), the growth inhibition in assay [1] was 8%; in assay [4], 87% (active). Further, the figures for the inhibition in assay [2] and in assay [3] were -3% and 0%, respectively. In addition, the outcome in assay [5], in assay [6], in assay [7] and in assay [8] was inactive.
For the compound `O=C(Nc1ccsc1)Nc1cccc(-c2ccc(-c3nc4ccc(C(F)(F)F)cc4[nH]3)cc2)c1`, the results for the growth inhibition in assay [1] and in assay [4] were 36% and 99% (active), respectively. In addition, the inhibition in assay [2] is 45%; in assay [3], -2%. Moreover, the result in assay [5], in assay [6], in assay [7] and in assay [8] was inactive.
As for `O=C(NCc1cccc(OC(F)(F)F)c1)c1cnc2c(c1)nc(-c1cnc(-c3ccccc3)[nH]1)n2CCc1cnc[nH]1`, the figures for the growth inhibition in assay [1] and in assay [4] were 47% and 99% (active), respectively. In addition, the inhibition in assay [2] was 0%; in assay [3], -10%. The outcome in assay [5], in assay [6], in assay [7] and in assay [8] was inactive.

As usually defined, the inhibition is the relative decrease from the control value, in per cent.
